# Values joined by “and” are separate entries in the source; they are usually repeats but may differ in a detail not shown here. Identical values can stand only once. Results filed as inconclusive are left out. The source holds several records for some structures; these can differ, active in one and inactive in another. Active and inactive are the calls of the source. The call rests on the fitted dose curve; in most records, active means well fitted curve in the direction sought with a large enough effect; inconclusive means small, poorly fitted or top-dose-only effect, or another doubt; inactive means no such curve, though single readings can be large; an effect the other way counts as inactive or inconclusive.
# Assay: Primary qHTS for inhibitors of nuclear receptor binding SET domain protein 2 (NSD2) in an isogenic RCH-ACV NSD2 p.E1099K mutant (9B) (AID 1645876)
# Details: RCH-ACV NSD2 E1099K (9B) viability, CellTiter-Glo, 72 h; series mostly up to 44.9 µM
# Further: nearly all actives have a fitted effect of over 70% in size.
# Potency means the concentration at half of the fitted maximal effect.
row,Compound,Potency
1,O=S(=O)(NCCNC/C=C/c1ccc(Br)cc1)c1cccc2cnccc12,16.6 µM (active)
2,C=CC(=O)Nc1cccc(Nc2nc(Nc3ccccc3)ncc2C)c1,8.2 µM (active)
3,CC(C)=CCC/C(C)=C/CC/C(C)=C/CSc1ccccc1C(=O)O,inactive
4,CCOC(=O)c1c2c3c(cccc3[nH]c1=O)C(=O)c1ccccc1-2,inactive
5,CCOc1cccc2c1OC(c1ccc(F)cc1)C([N+](=O)[O-])=C2 (stereo unspecified),5.8 µM (active)
6,COC(=O)C#Cc1ccc([N+](=O)[O-])cc1,4.61 µM (active)
7,CN1CCN(c2nc(C3=C(c4c[nH]c5ccccc45)C(=O)NC3=O)c3ccccc3n2)CC1,16.4 µM (active) and 16.6 µM (active)
8,Cc1cc(F)c(Nc2ncnc3cc(OCc4ccccc4)ccc23)cc1O,3.66 µM (active)
9,c1ccc(-c2[nH]ncc2-c2ccnc3ccccc23)nc1,inactive
10,C/C(=C1/C(=O)Nc2ccc(NC(N)=O)cc21)c1ccc[nH]1,1.64 µM (active)
11,Nc1nc(N)c2nc(-c3cccc(O)c3)cnc2n1,1.64 µM (active)
12,CN(C)Cc1cccc(N=C(c2ccccc2)c2c(O)[nH]c3cc(C(N)=O)ccc23)c1,16.4 µM (active)
13,Cc1ccc(Nc2ncc3c(n2)N(C)C(=O)N(c2cc(NC(=O)c4cccc(C(F)(F)F)c4)ccc2C)C3)cn1,0.0332 µM (active)
14,CCCCCC1CC1CC1CC1CCCCCCCC(=O)O (stereo unspecified),inactive
15,COc1ccc(-c2oc3ncnc(N)c3c2-c2ccc(NC(=O)Nc3cc(C(F)(F)F)ccc3F)cc2)cc1,6.51 µM (active) and inactive
16,COC1(c2sc3c(N4CCOCC4)nc(-c4cnc(N)nc4)nc3c2C)COC1,0.209 µM (active)
17,CS(=O)(=O)c1ccc([C@@H](C[C@H]2CCC(=O)C2)C(=O)Nc2cnccn2)cc1Cl,inactive
18,CC(CCc1ccccn1)(CCc1ccccn1)C(=O)c1ccccc1,inactive
19,c1nc(NCC2CCOC2)c2cc(-c3ccc4c(c3)OCO4)ccc2n1 (stereo unspecified),16.4 µM (active)
20,COc1cc2ncnc(Sc3nnc(C)s3)c2cc1OC,2.91 µM (active)
21,Cc1cc(-c2ccc(/C=C3\SC(=Nc4ccc(Cl)c(C(=O)O)c4)NC3=O)o2)c([N+](=O)[O-])cc1C,inactive
22,OCC(O)CCO/N=C1/C(c2c(O)[nH]c3ccccc23)=Nc2ccccc21 (stereo unspecified),2.59 µM (active)
23,Cn1cc(-c2cc(Oc3cc(F)c(NC(=O)C4(C(=O)Nc5ccccc5)CC4)cc3F)ccn2)cn1,9.34 µM (active)
24,Oc1cccc(Nc2ccnc3cc(-c4cccc(CN5CCOCC5)c4)sc23)c1,1.64 µM (active)
25,COc1cc(OC)cc(N(CCNC(C)C)c2ccc3ncc(-c4cnn(C)c4)nc3c2)c1,11.8 µM (active)
26,O=C(O)c1c[nH]c2c(ccc3ccccc32)c1=O,inactive
27,O=C(NOCCO)c1cc(CN2OCCCC2=O)c(F)c(F)c1Nc1ccc(I)cc1F,inactive
28,Cc1c[nH]c(/C=C2\C(=O)Nc3ccccc32)c1CCC(=O)O,14.8 µM (active)

# Assay: Primary qHTS for inhibitors of nuclear receptor binding SET domain protein 2 (NSD2) in an RCH-ACV wild type WT cells (2C) (AID 1645877)
# Details: RCH-ACV (leukaemia line) NSD2 WT (2C) viability, CellTiter-Glo, 72 h; series mostly up to 44.9 µM
row,Compound,Potency
1,C=CC(=O)Nc1cccc(Nc2nc(Nc3ccccc3)ncc2C)c1,8.2 µM (active)
2,CC(C)=CCC/C(C)=C/CC/C(C)=C/CSc1ccccc1C(=O)O,inactive
3,C[n+]1cc(NC(=O)c2cccc(C(=O)Nc3cc4ccccc4[n+](C)c3)n2)cc2ccccc21,inactive
4,CN1CCN(c2nc(C3=C(c4c[nH]c5ccccc45)C(=O)NC3=O)c3ccccc3n2)CC1,14.8 µM (active)
5,Cc1cc(F)c(Nc2ncnc3cc(OCc4ccccc4)ccc23)cc1O,3.26 µM (active)
6,c1ccc(-c2[nH]ncc2-c2ccnc3ccccc23)nc1,inactive
7,C/C(=C1/C(=O)Nc2ccc(NC(N)=O)cc21)c1ccc[nH]1,1.84 µM (active)
8,Nc1nc(N)c2nc(-c3cccc(O)c3)cnc2n1,1.46 µM (active)
9,CN(C)Cc1cccc(N=C(c2ccccc2)c2c(O)[nH]c3cc(C(N)=O)ccc23)c1,inactive
10,Cc1ccc(Nc2ncc3c(n2)N(C)C(=O)N(c2cc(NC(=O)c4cccc(C(F)(F)F)c4)ccc2C)C3)cn1,0.059 µM (active)
11,CCCCCC1CC1CC1CC1CCCCCCCC(=O)O (stereo unspecified),inactive
12,CCCCCCCCCCCCCCCCOCCCOP(=O)(O)COC(CO)Cn1ccc(N)nc1=O (stereo unspecified),18.6 µM (active)
13,COc1ccc(-c2oc3ncnc(N)c3c2-c2ccc(NC(=O)Nc3cc(C(F)(F)F)ccc3F)cc2)cc1,10.3 µM (active) and inactive
14,COC1(c2sc3c(N4CCOCC4)nc(-c4cnc(N)nc4)nc3c2C)COC1,0.186 µM (active)
15,CS(=O)(=O)c1ccc([C@@H](C[C@H]2CCC(=O)C2)C(=O)Nc2cnccn2)cc1Cl,inactive
16,CC(C)OC(=O)OCOP(=O)(COC(C)Cn1cnc2c(N)ncnc21)OCOC(=O)OC(C)C (stereo unspecified),inactive
17,CNC(=O)c1c(C)oc2cc(Oc3ncnc4cc(OC)c(OC)cc34)ccc12,inactive
18,COc1cc2ncnc(Sc3nnc(C)s3)c2cc1OC,3.26 µM (active)
19,Cc1cc(-c2ccc(/C=C3\SC(=Nc4ccc(Cl)c(C(=O)O)c4)NC3=O)o2)c([N+](=O)[O-])cc1C,inactive
20,OCC(O)CCO/N=C1/C(c2c(O)[nH]c3ccccc23)=Nc2ccccc21 (stereo unspecified),2.59 µM (active)
21,Cn1cc(-c2cc(Oc3cc(F)c(NC(=O)C4(C(=O)Nc5ccccc5)CC4)cc3F)ccn2)cn1,13.2 µM (active)
22,COc1cc(OC)cc(N(CCNC(C)C)c2ccc3ncc(-c4cnn(C)c4)nc3c2)c1,10.5 µM (active)
23,Cc1c[nH]c(/C=C2\C(=O)Nc3ccccc32)c1CCC(=O)O,18.6 µM (active)

# Reference: PubChem BioAssay (NCATS)
